# Several values for one entry are separate records, joined by “and”; a condition that tells them apart may be missing. Equal values may be shown once. Where a name gives a salt, the structure may show the parent alone. ± gives the standard deviation of the averaged measurements.
# Tested on: TOV-21G
# Assay: cell viability relative to DMSO control (MTS) (fraction of DMSO control); higher = more viable cells / less growth inhibition
# Settings: 10 µM; 48 h
# In short: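 After 24 h of growth in 96-well plates at 5000 cells per well, TOV-21G and ES2 clear cell carcinoma cells were treated for 48 h with a 367-compound […] library at 10 µM final concentration. Cell viability was measured by MTS assay and expressed relative to vehicle control wells as a fraction.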
row,SMILES,cell viability
1,C/C=C(/C)C(=O)O[C@H]1C(C)=C2[C@H]([C@@H]1OC(=O)CCCCCCC)[C@@](C)(OC(C)=O)C[C@H](OC(=O)CCC)[C@@]1(O)[C@H]2OC(=O)[C@@]1(C)O [Thapsigargin],0.348
2,C=C(C)[C@H]1Cc2c(ccc3c2O[C@@H]2COc4cc(OC)c(OC)cc4[C@@H]2C3=O)O1 [Rotenone],0.666
3,C/C(O)=C(\C#N)C(=O)Nc1cc(Br)ccc1Br,1.34 ± 0.19
4,"N=C(N)NN [Aminoguanidine, HCl]",0.337
5,Cc1sc2c(c1C)C(c1ccc(Cl)cc1)=N[C@@H](CC(=O)OC(C)(C)C)c1nnc(C)n1-2,0.305
6,CCC1(c2ccc(N)cc2)CCC(=O)NC1=O (configuration not stated) [Aminoglutethimide],0.918
7,CC(C)(c1ccc(OCC2CO2)cc1)c1ccc(OCC2CO2)cc1 (configuration not stated),1.27
8,O[C@H]1[C@H]2[C@H](O)CCCN2C[C@H]1O [Swainsonine],0.689
9,C[C@@]1(CO)[C@H](O)CC[C@@]2(C)[C@H]1CC[C@H]1C[C@@H]3C[C@@]12CC[C@]3(O)CO [Aphidicolin],0.869
10,C[C@@H]1C[C@@H]([C@H](O)CC2CC(=O)NC(=O)C2)C(=O)[C@@H](C)C1 [Cycloheximide],0.373
11,CO/C1=C\C(C)=C\[C@@H](C)[C@@H](O)[C@@H](C)C/C(C)=C/C=C/[C@H](OC)[C@@H]([C@@H](C)[C@@H](O)[C@H](C)[C@@]2(O)C[C@@H](O)[C@H](C)[C@@H](C(C)C)O2)OC1=O [Bafilomycin A1],0.395
12,COC(=O)C1(OC)CC2OC1(C)n1c3ccccc3c3c4c(c5c6ccccc6n2c5c31)C(=O)N(C)C4 (configuration not stated),0.914 and 1.01
13,N.N.[Cl][Pt][Cl] [Cisplatin],1.09
14,C[C@H]1CCC/C=C/[C@@H]2C[C@H](O)C[C@H]2[C@H](O)/C=C/C(=O)O1 [brefeldin A],0.407
15,CC(C)[C@@H]1NC(=O)[C@H](C)OC(=O)[C@@H](C(C)C)NC(=O)[C@@H](C(C)C)OC(=O)[C@H](C(C)C)NC(=O)[C@H](C)OC(=O)[C@@H](C(C)C)NC(=O)[C@@H](C(C)C)OC(=O)[C@H](C(C)C)NC(=O)[C@H](C)OC(=O)[C@@H](C(C)C)NC(=O)[C@@H](C(C)C)OC1=O [Valinomycin],0.355
16,NC(=S)N/N=C\c1coc2ccccc2c1=O.[Cl][Cu][Cl] [Akt Inhibitor XI],0.935
17,CNc1ccc2oc(C[C@H]3O[C@@]4(CC[C@H]3C)O[C@H]([C@H](C)C(=O)c3ccc[nH]3)[C@H](C)C[C@H]4C)nc2c1C(=O)O,0.284
18,CN1C(=O)CN=C(c2ccc(Cl)cc2)c2cc(Cl)ccc21,0.825
19,CO[C@@H]1C[C@@H](C[C@H]2CC[C@H](C)[C@H]([C@@H](C)C(=O)O)O2)O[C@]2(O[C@](C)([C@H]3CC[C@@](C)([C@@H]4O[C@@H]([C@H]5O[C@@](O)(CO)[C@H](C)C[C@@H]5C)C[C@@H]4C)O3)C[C@H]2C)[C@@H]1C [Nigericin],0.344
20,C[C@@H]1O[C@@H](O[C@H]2C[C@@H](O)[C@]3(CO)[C@H]4[C@H](O)C[C@]5(C)[C@@H](C6=CC(=O)OC6)CC[C@]5(O)[C@@H]4CC[C@]3(O)C2)[C@H](O)[C@H](O)[C@H]1O [Ouabain],0.279
21,CN[C@@H]1C[C@H]2O[C@@](C)([C@@H]1OC)n1c3ccccc3c3c4c(c5c6ccccc6n2c5c31)C(=O)NC4 [Staurosporine],0.239
22,O=C1Nc2ccccc2C2(CCN(CCc3ccc(C(F)(F)F)cc3)CC2)O1,1.12
